The record followed here is PubChem BioAssay (NCI).

What all share (test): NCI-60 one-dose screen, 48 h (100 = growth as untreated, 0 = no growth, -100 = all killed)
One assay has as its system DU-145 prostate. To be noted: 10 µM unless noted.
In the next assay the test system is K-562 leukemia. To be noted: 10 µM unless noted.
The next assay concerns MALME-3M melanoma. As to conditions: 10 µM unless noted.
Another assay concerns MDA-MB-231 breast. As to conditions: 10 µM unless noted.
The subject of the next assay is RXF 393 renal. To be noted: 10 µM unless noted.
The next assay deals with SF-268 CNS. As to conditions: 10 µM unless noted.
The next assay relates to SF-295 CNS. To be noted: 10 µM unless noted.
For the next assay, the system named is SF-539 CNS. To be noted: 10 µM unless noted.
The subject of a further assay is UACC-257 melanoma. As to conditions: 10 µM unless noted.
For the next assay, the system named is M14 melanoma. As to conditions: 10 µM unless noted.
Another assay has as its system HCT-15 colon. To be noted: 10 µM unless noted.
The subject of a further assay is HT29 colon. To be noted: 10 µM unless noted.
The test system of another assay is SNB-75 CNS. As to conditions: 10 µM unless noted.
A further assay has as its system SNB-19 CNS. To be noted: 10 µM unless noted.
The next assay relates to U251 CNS. As to conditions: 10 µM unless noted.
The next assay has as its system PC-3 prostate. As to conditions: 10 µM unless noted.
The subject of the next assay is SK-MEL-5 melanoma. As to conditions: 10 µM unless noted.
In the next assay the test system is UACC-62 melanoma. To be noted: 10 µM unless noted.
The test system of a further assay is LOX IMVI melanoma. To be noted: 10 µM.
The next assay deals with SK-MEL-28 melanoma. As to conditions: 10 µM unless noted.

Compounds without any hit were thinned out: in the full panel of roughly 83,000, 20% have a hit.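 Assay: single dose, 48 h. Readout: percent growth (0 = no net growth; negative = cell death). Active: <10.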 A number with no mark means an inactive call. The source made the active and inactive calls.

`COC(=O)C(=[N+]=[N-])C(=O)c1ccc([N+](=O)[O-])o1`: the growth in the assay with DU-145 prostate was 104%; with K-562 leukemia it was 81.6%; in the assay on MALME-3M melanoma, 25.4%; in the assay on MDA-MB-231 breast, 97.6%; in the assay with RXF 393 renal it was 81.3%; with SF-268 CNS, 92.4%. In addition, the growth in the assay with SF-295 CNS was 108%; in the assay with SF-539 CNS, 104%; in the assay on UACC-257 melanoma, 61.5%; in the assay on M14 melanoma, 89.6%; in the assay with HCT-15 colon, 10.5%; in the assay with HT29 colon, 61.5%. Also, the growth in the assay on SNB-75 CNS is 103%; in the assay with SNB-19 CNS it was 92.9%; in the assay with U251 CNS, 88.7%; in the assay with PC-3 prostate, 74%; with SK-MEL-5 melanoma, 93.6%; with UACC-62 melanoma, 74%. Moreover, the growth in the assay with LOX IMVI melanoma is 78.9%; in the assay on SK-MEL-28 melanoma, 109%.
As for `COC(=O)Nc1nc2ccc(C3(c4ccc(F)cc4)OCCO3)cc2[nH]1`, the growth is 12.2% with DU-145 prostate; 9.31% (active) in the assay on K-562 leukemia; 31.1% in the assay with MALME-3M melanoma; 30.3% with MDA-MB-231 breast; 0.251% (active) in the assay with RXF 393 renal; 50.5% in the assay with SF-268 CNS. The growth in the assay on SF-295 CNS was 4.04% (active); in the assay with SF-539 CNS, -13.9% (active); in the assay on UACC-257 melanoma, 45.5%; in the assay with M14 melanoma, 23.3%; with HCT-15 colon, 25.9%; in the assay on HT29 colon, 0.785% (active). Also, the growth in the assay on SNB-75 CNS was 10.3%; with SNB-19 CNS it was 89.1%; in the assay with U251 CNS, 13.9%; in the assay with PC-3 prostate it was 14.8%; in the assay on SK-MEL-5 melanoma, 21.2%; in the assay on UACC-62 melanoma, 53.3%. Also, the growth was 45.2% in the assay on LOX IMVI melanoma and 48.1% in the assay with SK-MEL-28 melanoma.
As to `C/C(=N/NC(N)=S)c1ccc(C)cc1`, the growth is 100% in the assay with DU-145 prostate; 58% in the assay on K-562 leukemia; 102% with MALME-3M melanoma; 97.4% in the assay with MDA-MB-231 breast; 97.4% in the assay with RXF 393 renal; 98.7% with SF-268 CNS. The growth in the assay on SF-295 CNS is 93.3%; in the assay on SF-539 CNS, 100%; in the assay on UACC-257 melanoma, 89.2%; in the assay with M14 melanoma, 82.7%; in the assay on HCT-15 colon it was 79.9%; in the assay with HT29 colon it was 55.8%. The growth was 92.9% in the assay on SNB-75 CNS; 104% in the assay on SNB-19 CNS; 84.9% with U251 CNS; 90.6% with PC-3 prostate; 103% in the assay on UACC-62 melanoma; 108% in the assay with LOX IMVI melanoma. In the assay with SK-MEL-28 melanoma, the growth is 111%.
Turning to `CN(C)c1ccc(C(C#N)(c2ccccc2)c2ccc(N(C)C)cc2)cc1`, the growth with DU-145 prostate was 60%; with K-562 leukemia, 26.1%; with MALME-3M melanoma, 69.9%; with MDA-MB-231 breast, 79.4%; in the assay with RXF 393 renal it was 75.3%; in the assay with SF-268 CNS, 58.9%. Also, the growth in the assay with SF-295 CNS was 77.9%; with SF-539 CNS it was 16.1%; with UACC-257 melanoma it was 84.7%; with M14 melanoma, 55.2%; with HCT-15 colon, 71.8%; with HT29 colon, 14.6%. Also, the growth is 57.1% with SNB-75 CNS; 63.7% with SNB-19 CNS; 7.62% (active) in the assay on U251 CNS; 69.4% in the assay on PC-3 prostate; 70.5% with UACC-62 melanoma; 51.1% with LOX IMVI melanoma. In addition, the growth in the assay with SK-MEL-28 melanoma is 60.2%.
In the case of `Nc1nc(-c2ccccc2)nc(N)c1N=O`, the growth is 88.8% with DU-145 prostate; 31.7% in the assay with K-562 leukemia; 91.3% with MALME-3M melanoma; 93.8% in the assay with MDA-MB-231 breast; 63.9% in the assay with RXF 393 renal; 77.2% in the assay with SF-268 CNS. For the same compound, the growth in the assay on SF-295 CNS was 108%; with SF-539 CNS, 77.5%; with UACC-257 melanoma it was 54.4%; in the assay on M14 melanoma it was 67.3%; in the assay on HCT-15 colon, 53.6%; in the assay on HT29 colon, 14.5%. Moreover, the growth with SNB-75 CNS is 44.8%; in the assay on SNB-19 CNS, 88.7%; in the assay on U251 CNS it was 52.4%; in the assay on PC-3 prostate it was 79.9%; in the assay on SK-MEL-5 melanoma, 100%; with UACC-62 melanoma it was 71.8%. The growth with LOX IMVI melanoma was 66.7%; in the assay with SK-MEL-28 melanoma, 75.3%.
As to `CCOC(=O)c1c(C)[nH]c2ccc(O)cc12`, the growth in the assay on DU-145 prostate is 106%; in the assay on K-562 leukemia, 101%; in the assay on MALME-3M melanoma, 103%; in the assay with MDA-MB-231 breast, 96.7%; in the assay with RXF 393 renal, 109%; in the assay on SF-268 CNS, 97.7%. Besides, the growth is 111% with SF-295 CNS; 98.1% in the assay with SF-539 CNS; 92.9% in the assay on UACC-257 melanoma; 101% in the assay on M14 melanoma; 109% in the assay on HCT-15 colon; 96.3% in the assay on HT29 colon. The growth with SNB-75 CNS is 100%; in the assay with SNB-19 CNS, 101%; with U251 CNS, 97.3%; in the assay with PC-3 prostate it was 93.2%; in the assay on LOX IMVI melanoma, 97.1%.
Consider `NC(=S)N/N=C/c1ncccc1O`, for which the growth with DU-145 prostate is 12.7%; in the assay on K-562 leukemia, 24%; in the assay on MALME-3M melanoma, 54%; with MDA-MB-231 breast, 34.8%; in the assay with RXF 393 renal, 9.63% (active); with SF-268 CNS, 14.9%. In addition, the growth in the assay on SF-295 CNS was 21.5%; in the assay on SF-539 CNS, -7.14% (active); in the assay with UACC-257 melanoma, 18.9%; in the assay on M14 melanoma, -56.2% (active); in the assay on HCT-15 colon it was 33.7%; in the assay with HT29 colon, 28.5%. Further, the growth in the assay on SNB-75 CNS is 26.7%; in the assay on SNB-19 CNS it was 29.1%; in the assay with U251 CNS, 25.4%; with PC-3 prostate it was 37%; in the assay with UACC-62 melanoma, 18.3%; with LOX IMVI melanoma, 10.5%.
On to `C[C@@]1(CO)[C@H](O)CC[C@@]2(C)[C@H]1CC[C@H]1C[C@@H]3C[C@@]12CC[C@@]3(O)COC(=O)CN`, for which the growth with DU-145 prostate is 9.57% (active); in the assay with K-562 leukemia it was 34.2%; with MALME-3M melanoma it was 77.4%; with MDA-MB-231 breast it was 92%; in the assay on RXF 393 renal, 5.23% (active); in the assay on SF-268 CNS it was 50.5%. Also, the growth in the assay with SF-295 CNS is 8.57% (active); in the assay with SF-539 CNS, -13.9% (active); with UACC-257 melanoma, 21%; in the assay on M14 melanoma, 42.4%; in the assay on HCT-15 colon, 54%; with HT29 colon, 38.7%. Further, the growth with SNB-75 CNS was 57.3%; with SNB-19 CNS, 59.6%; in the assay on U251 CNS, 44.3%; with PC-3 prostate, 45.4%; in the assay on UACC-62 melanoma, 26.3%; in the assay with LOX IMVI melanoma, 29%.
